In PubChem BioAssay:
The source made the active and inactive calls.

Legend:
[1] = target: Albumin (Bos taurus) (UniProt P02769); experiment: bovine serum albumin binders on microarray, profiling panel, artefact control for SMM control protein annotation, biochemical, small-molecule microarray, Alexa647 label, 635/667 nm fluorescence (AID 1118); settings: BSA-A647 binding, fluorescence 635 nm, higher = more signal;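 also: score merges 667 nm emission intensity and signal-to-noise per printed compound spot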
Albumin (Bos taurus), sequence (P02769 whole entry, looked up): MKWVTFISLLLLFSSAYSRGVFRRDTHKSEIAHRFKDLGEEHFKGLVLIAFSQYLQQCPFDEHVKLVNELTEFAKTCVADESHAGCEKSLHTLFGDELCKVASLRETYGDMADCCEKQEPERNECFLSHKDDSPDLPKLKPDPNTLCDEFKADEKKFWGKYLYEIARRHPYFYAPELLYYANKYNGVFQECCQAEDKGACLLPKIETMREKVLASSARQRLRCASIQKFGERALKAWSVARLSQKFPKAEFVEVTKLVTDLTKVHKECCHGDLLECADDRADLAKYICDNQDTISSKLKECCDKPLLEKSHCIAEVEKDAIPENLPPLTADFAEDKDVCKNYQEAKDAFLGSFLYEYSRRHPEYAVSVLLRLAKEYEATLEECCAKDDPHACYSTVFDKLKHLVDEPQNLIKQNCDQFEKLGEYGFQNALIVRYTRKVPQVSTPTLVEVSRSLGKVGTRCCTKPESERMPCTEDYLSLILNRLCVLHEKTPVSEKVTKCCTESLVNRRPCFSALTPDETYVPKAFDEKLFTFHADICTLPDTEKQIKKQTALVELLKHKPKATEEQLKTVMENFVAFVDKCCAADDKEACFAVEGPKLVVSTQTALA

[2] = small-molecule microarray binders of probe aXIP, primary screen, biochemical, NeuroSMM set, 635/667 nm fluorescence (AID 1119); settings: higher = more signal, called active from +8 up or from −8 down;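 also: probe is the protein aXip251-270 applied at 1 µg/mL to compound-printed slides; binding of probe to printed compounds measured as 667 nm fluorescence plus signal to noise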
[3] = small-molecule binders of probe aNOTCH3, primary screen, biochemical, small-molecule microarray, 635/667 nm fluorescence (AID 1120); settings: higher = more signal;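 also: probe is a biotin-tagged antibody raised against NOTCH3 rather than NOTCH3 protein; score merges spot fluorescence near 667 nm with spot signal to noise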
[4] = small-molecule binders of probe aNOTCH2, primary screen, biochemical, small-molecule microarray, 635/667 nm fluorescence (AID 1121); settings: higher = more signal;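 also: score merges feature fluorescence read at 667 nm with its signal to noise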
[5] = target: Carbonic anhydrase 2 (Homo sapiens) (UniProt P00918); experiment: CAII small-molecule binders, profiling panel, biochemical, small-molecule microarray, Alexa647-labelled CAII (AID 1122); settings: CAII-A647 binding fluorescence, higher = more signal
[6] = COS7 lysate on small-molecule microarray, probe aHis, 635 nm (AID 1123); settings: COS7 cell lysate, fluorescence, higher = more signal;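 also: z-score combines 667nm fluorescence intensity with signal-to-noise per printed compound spot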
[7] = compound binding in COS7 lysate, probe aLAP1, primary screen, cell lysate, small-molecule microarray (AID 1124); settings: probe aLAP1, fluorescence, higher = more signal;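 also: lysate comes from COS7 cells expressing LAP1 and is applied at 0.3 µg/mL; score merges spot fluorescence near 667 nm with signal-to-noise over triplicate slides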
[8] = system: Sam68 (KHDRBS1); experiment: Sam68 small-molecule binders, primary screen, biochemical, small-molecule microarray, 635 nm fluorescence (AID 1125); settings: small-molecule microarray binding, higher = more signal;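 also: score merges 667 nm channel intensity with signal to noise over triplicate slides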
[9] = system: Chordin-like protein 2 (CHRDL2); experiment: CHRDL2 small-molecule binders, primary screen, biochemical, small-molecule microarray, 635 nm fluorescence (AID 1126); settings: small-molecule microarray binding, fluorescence 635 nm; higher = more signal;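 also: printed compound slides probed with Chrdl2 protein at 4 µg/mL for 1 h at 4 C; score merges 667 nm emission intensity with signal to noise over three replicate slides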
[10] = target: Concanavalin-A (Canavalia ensiformis) (UniProt P02866); experiment: ConA small-molecule binders, primary screen, artefact control for SMM control protein annotation, biochemical, small-molecule microarray, Alexa647 label, 635 nm (AID 1127); settings: ConA-A647 binding fluorescence, higher = more signal;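 also: z combines 667 nm emission intensity with signal-to-noise across three replicate slides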
Concanavalin-A (Canavalia ensiformis), sequence (P02866 whole entry, looked up): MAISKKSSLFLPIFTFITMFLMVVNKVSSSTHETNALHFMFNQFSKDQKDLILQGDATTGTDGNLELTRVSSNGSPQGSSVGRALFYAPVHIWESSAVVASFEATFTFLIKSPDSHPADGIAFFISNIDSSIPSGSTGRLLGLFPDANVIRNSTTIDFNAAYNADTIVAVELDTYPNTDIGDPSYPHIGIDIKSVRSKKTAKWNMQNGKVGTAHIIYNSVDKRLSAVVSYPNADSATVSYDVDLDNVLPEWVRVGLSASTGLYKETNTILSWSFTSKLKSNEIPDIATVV

[11] = anti-His antibody binders, primary screen, artefact control for SMM control protein annotation, biochemical, small-molecule microarray, 635 nm fluorescence (AID 1128); settings: anti-His Alexa647 antibody binding, higher = more signal;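 also: score merges feature fluorescence with signal-to-noise for each printed compound spot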
[12] = system: Human papillomavirus type 1a E7 protein (residues 1-88); experiment: HPV1a E7 small-molecule binders, primary screen, biochemical, small-molecule microarray, residues 1-88, 635 nm (AID 1129); settings: small-molecule microarray binding, fluorescence 635 nm; higher = more signal
[13] = target: Focal adhesion kinase 1 (Homo sapiens) (UniProt Q05397); experiment: small-molecule microarray binders of FAK, primary screen, biochemical, 635/667 nm fluorescence, BSA, DTT (AID 1130); settings: PTK2 binding, 635 nm fluorescence, higher = more signal;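 also: composite of spot emission at 667 nm and signal to noise over triplicate slides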
Focal adhesion kinase 1 (Homo sapiens), sequence (Q05397 whole entry, looked up): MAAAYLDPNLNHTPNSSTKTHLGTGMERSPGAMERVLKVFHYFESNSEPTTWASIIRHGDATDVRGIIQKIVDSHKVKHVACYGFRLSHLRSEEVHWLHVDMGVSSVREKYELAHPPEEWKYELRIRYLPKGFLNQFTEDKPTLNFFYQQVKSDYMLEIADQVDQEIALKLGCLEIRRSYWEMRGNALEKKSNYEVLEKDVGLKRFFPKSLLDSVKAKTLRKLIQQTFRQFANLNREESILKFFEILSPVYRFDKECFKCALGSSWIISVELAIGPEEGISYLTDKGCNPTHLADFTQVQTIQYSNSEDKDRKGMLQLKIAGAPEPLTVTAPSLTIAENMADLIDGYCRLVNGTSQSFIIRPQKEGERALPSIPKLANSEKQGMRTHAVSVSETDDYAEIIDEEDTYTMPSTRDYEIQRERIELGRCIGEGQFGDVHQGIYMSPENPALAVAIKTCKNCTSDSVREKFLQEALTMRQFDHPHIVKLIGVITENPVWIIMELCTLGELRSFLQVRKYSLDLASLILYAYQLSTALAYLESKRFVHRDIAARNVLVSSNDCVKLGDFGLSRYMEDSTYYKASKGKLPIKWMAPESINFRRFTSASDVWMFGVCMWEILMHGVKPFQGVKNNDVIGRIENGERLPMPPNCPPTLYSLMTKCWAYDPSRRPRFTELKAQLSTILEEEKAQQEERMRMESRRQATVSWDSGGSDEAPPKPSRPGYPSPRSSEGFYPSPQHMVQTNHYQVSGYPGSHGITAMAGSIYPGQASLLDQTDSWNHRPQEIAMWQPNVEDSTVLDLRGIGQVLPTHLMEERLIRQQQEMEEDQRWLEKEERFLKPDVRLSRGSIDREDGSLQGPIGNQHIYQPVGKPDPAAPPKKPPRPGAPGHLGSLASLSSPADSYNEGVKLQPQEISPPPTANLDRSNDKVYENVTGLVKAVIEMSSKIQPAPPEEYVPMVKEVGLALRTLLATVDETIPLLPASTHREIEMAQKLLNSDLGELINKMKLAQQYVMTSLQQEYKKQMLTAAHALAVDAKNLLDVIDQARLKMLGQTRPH

[14] = system: Fibrinogen (Alexa647-labelled); experiment: fibrinogen binders on compound microarrays, profiling panel, artefact control for SMM control-protein annotation, biochemical, small-molecule microarray, 635/667 nm fluorescence (AID 1131); settings: fibrinogen-A647 binding fluorescence, higher = more signal;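 also: z-score merges 667 nm fluorescence with per-spot signal-to-noise over triplicate slides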
[15] = target: Follistatin (Homo sapiens) (UniProt P19883); experiment: follistatin binders on small-molecule microarrays, primary screen, biochemical, small-molecule microarray, 635/667 nm fluorescence (AID 1132); settings: FST binding, 635 nm fluorescence, higher = more signal
Follistatin (Homo sapiens), sequence (P19883 whole entry, looked up): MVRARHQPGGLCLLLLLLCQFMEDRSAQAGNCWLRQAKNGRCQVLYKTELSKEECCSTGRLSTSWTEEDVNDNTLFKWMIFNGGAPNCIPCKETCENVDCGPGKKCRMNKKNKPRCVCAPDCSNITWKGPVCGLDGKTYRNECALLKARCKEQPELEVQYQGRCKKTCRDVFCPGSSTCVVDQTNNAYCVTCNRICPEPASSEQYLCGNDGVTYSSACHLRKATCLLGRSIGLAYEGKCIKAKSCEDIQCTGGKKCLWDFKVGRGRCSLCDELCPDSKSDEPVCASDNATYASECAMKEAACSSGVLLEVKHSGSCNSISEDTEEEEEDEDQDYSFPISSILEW

[16] = target: Fibroblast growth factor 2 (Homo sapiens) (UniProt P09038); experiment: FGF2 binders on small-molecule microarrays, primary screen, biochemical, small-molecule microarray, 635/667 nm fluorescence (AID 1133); settings: small-molecule microarray binding, FGF2, fluorescence 635/667; higher = more signal
Fibroblast growth factor 2 (Homo sapiens), sequence (P09038 whole entry, looked up): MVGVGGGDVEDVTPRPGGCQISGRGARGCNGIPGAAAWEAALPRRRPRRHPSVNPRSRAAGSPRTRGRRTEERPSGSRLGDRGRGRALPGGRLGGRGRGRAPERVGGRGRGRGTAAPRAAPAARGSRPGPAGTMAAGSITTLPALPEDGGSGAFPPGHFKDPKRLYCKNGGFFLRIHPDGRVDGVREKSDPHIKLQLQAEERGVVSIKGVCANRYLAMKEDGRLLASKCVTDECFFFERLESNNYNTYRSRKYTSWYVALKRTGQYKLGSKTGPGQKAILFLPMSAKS

[17] = mitochondrial membrane potential change in A549 cells, profiling panel, cell-based, JC-1 fluorescence, basal, 24 h, 100 nL (AID 1138); settings: higher = more signal;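 also: A549 lung adenocarcinoma cells under basal conditions with no added stimulus; test concentration not given here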
[18] = system: Lefty1; experiment: Lefty1 binders on small-molecule microarrays, primary screen, biochemical, small-molecule microarray, 635/667 nm fluorescence (AID 1139); settings: small-molecule microarray binding, fluorescence 635/667; higher = more signal
[19] = system: wheat germ agglutinin (Triticum aestivum), Alexa647-labelled; experiment: wheat germ agglutinin binders on compound microarrays, profiling panel, artefact control for SMM control-protein annotation, biochemical, small-molecule microarray, 635/667 nm fluorescence (AID 1140); settings: WGA-A647 binding, 635 nm fluorescence, higher = more signal;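 also: score merges 667 nm feature emission with signal to noise over triplicate slides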
[20] = target: Luciferin 4-monooxygenase (Photinus pyralis) (UniProt P08659); experiment: firefly luciferase enzyme inhibitors, primary screen, biochemical, luminescence, purified enzyme, 2006 set (AID 1141); settings: SteadyGlo luminescence, 30 min, higher = more signal, called active from +8 up or from −8 down;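 also: cell-free assay with purified firefly luciferase at 100 ng per well in PBS; test concentration not given here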
Luciferin 4-monooxygenase (Photinus pyralis), sequence (P08659 whole entry, looked up): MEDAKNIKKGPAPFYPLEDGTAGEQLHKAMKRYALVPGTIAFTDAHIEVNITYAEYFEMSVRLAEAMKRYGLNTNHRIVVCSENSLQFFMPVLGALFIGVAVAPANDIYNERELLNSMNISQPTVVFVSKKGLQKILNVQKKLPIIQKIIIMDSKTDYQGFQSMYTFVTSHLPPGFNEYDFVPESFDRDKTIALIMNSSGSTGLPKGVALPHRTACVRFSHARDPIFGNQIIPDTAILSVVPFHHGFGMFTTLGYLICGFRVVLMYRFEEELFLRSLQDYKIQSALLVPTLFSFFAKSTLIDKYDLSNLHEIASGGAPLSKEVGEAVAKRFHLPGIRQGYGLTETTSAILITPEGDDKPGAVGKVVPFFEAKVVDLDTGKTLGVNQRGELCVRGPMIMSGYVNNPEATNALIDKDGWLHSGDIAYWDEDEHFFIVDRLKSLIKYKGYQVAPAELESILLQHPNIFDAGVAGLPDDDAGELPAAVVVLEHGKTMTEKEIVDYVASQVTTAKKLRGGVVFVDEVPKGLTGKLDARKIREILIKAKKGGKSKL

SMILES | composite z-score [1] | composite Z-score [2] | composite z-score [3] | composite z-score [4] | composite z-score [5] | composite z-score [6] | composite z-score [7] | composite z-score [8] | composite z-score [9] | composite z-score [10] | composite z-score [11] | composite z-score [12] | composite z-score [13] | composite z-score [14] | composite z-score [15] | composite z-score [16] | z-score [17] | composite z-score [18] | composite z-score [19] | z-score [20]
C=CCC(OC(C)=O)[C@@H]1[C@@H](N(Cc2cccc3ccccc23)C(=O)c2cccc3ccccc23)c2cc(OCCCO)ccc2N1C(=O)Cc1ccc(OC)cc1 (stereo not given in full) | 0.107 | 0.464 (inactive) | 0.128 | -0.0797 | 0.447 | 1.04 | 0.484 | 0.457 | 0.0561 | -0.653 | 0.856 | 0.0512 | -0.0125 | 0.263 | 0.921 | 0.103 | 0.924 | 0.306 | 0.655 | -0.378 (inactive)
CCCNC(=O)[C@@H]1c2ccccc2C(=O)N(Cc2cc(C(F)(F)F)cc(C(F)(F)F)c2)[C@H]1c1ccc(CO)cc1 | -0.419 | -0.251 (inactive) | -0.0343 | -0.194 | 0.422 | 0.64 | 0.227 | 0.679 | -0.608 | 0.234 | 0.14 | 0.541 | 0.452 | 0.0967 | 0.652 | 0.213 | 0.904 | 0.0044 | 0.14 | -0.831 (inactive)
COCCCNC(=O)[C@@]1(Cc2ccccc2CN=[N+]=[N-])COC(c2ccc(OCCCO)cc2)=N1 | 0.922 | 0.536 (inactive) | 0.248 | 0.0261 | 0.673 | 2.83 | 0.413 | 1.3 | -2.16 | 1.13 | 2.69 | 1.21 | 0.759 | 0.479 | 0.186 | -0.742 | 1.79 | -0.713 | 1.03 | -1.59 (inactive)
CC(C)C[C@@H]1NC(=O)[C@H]2C[C@@H](C(=O)NCCCC[N+](C)(C)C)[C@@H](c3cccc(OCCO)c3)N2C1=O | 0.252 | 0.331 (inactive) | 0.217 | -0.19 | 0.475 | 1.89 | 0.987 | 0.848 | 0.938 | 0.476 | 3.29 | -0.146 | -0.153 | -0.236 | 1.25 | 1.61 | 1.31 | 1.39 | -0.102 | -1.97 (inactive)
COc1ccc([Si](C)(C)[C@@H]2[C@@H](CCn3cc([C@H](O)c4ccccc4)nn3)O[C@]3(C(=O)N(C)c4c(Br)cc(C)cc43)[C@H]2C)cc1 | -0.0364 | 0.62 (inactive) | -0.129 | -0.118 | -0.273 | -0.525 | -0.129 | -0.849 | -0.254 | -0.679 | 0.18 | -0.773 | -0.501 | -0.59 | 1.19 | 1.44 | 0.517 | -0.166 | 0.397 | -2.15 (inactive)
CC(C)(C)OC(=O)CC[C@@]12N=C(c3ccc(OCCCO)cc3)O[C@@H]1c1ccccc1N(Cc1ccccc1)C2=O | 0.0674 | 1.83 (inactive) | -0.122 | -0.0318 | 0.434 | 1.67 | 0.583 | 1.15 | 0.145 | 1.05 | 2.92 | 1 | 1.16 | 0.214 | 1.39 | 0.54 | 1.43 | 0.345 | 0.036 | -2.14 (inactive)
C=C(COC)/C(=C/C[C@H](OC(C)=O)c1ccc(CO)o1)c1cnc2ccccc2c1 | 0.15 | 0.837 (inactive) | 0.116 | -0.11 | 0.969 | 1.25 | -0.105 | 1.29 | 1.14 | 1.09 | 1.28 | 1.17 | 0.284 | -0.0185 | 1.42 | 1.31 | 0.861 | 1.58 | 1.35 | -2.1 (inactive)
CC(C)NC(=O)[C@@H]1c2ccccc2C(=O)N(Cc2cc(F)cc(C(F)(F)F)c2)[C@H]1c1ccc(CO)cc1 | -0.448 | 0.115 (inactive) | -0.402 | -0.111 | 0.741 | 1.34 | -0.126 | -0.096 | -0.556 | -0.94 | -0.905 | -0.194 | 0.434 | -1.41 | -1.12 | -0.612 | 2.84 | -1.89 | -1.21 | -0.758 (inactive)
CO[C@H]1O[C@H](CO)[C@@H](OC(=O)Nc2ccccc2)[C@H](OC(=O)Nc2ccccc2-c2ccccc2)[C@@H]1OC(=O)Nc1ccccc1-c1ccccc1 | 0.903 | -0.0038 (inactive) | 0.224 | -0.094 | 0.419 | 1.9 | 0.381 | 1.3 | -0.138 | 1.19 | 2.82 | 1.22 | 1.11 | 0.976 | 1.07 | 0.478 | 0.458 | 0.36 | 1.26 | -1.24 (inactive)
O=c1n(-c2ccccc2)c(=O)n2n1CC(COc1ccccc1)=C1[C@@H](CCc3ccccc3)OB(O)C[C@@H]12 | 0.488 | 0.237 (inactive) | 0.0596 | -0.063 | 0.0107 | 0.516 | 0.362 | 1.3 | 0.0848 | 0.515 | 1.01 | 1.04 | 0.12 | 0.501 | 0.763 | 0.853 | 1.25 | 1.52 | 0.576 | -1.2 (inactive)
